From PubChem BioAssay AID743025 (Vanderbilt Specialized Chemistry Center, 2013)
Values without a mark were called inactive. Calls of active or inactive are those of the source.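 The calls were made as follows: active = IC50 below 10 µM at human M5 in a calcium flux test, acting as a negative modulator; inactive = the rest.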

Target: Muscarinic acetylcholine receptor M5 (Homo sapiens) (UniProt P08912)
Assay: inhibition of ACh-evoked M5 calcium signal – cell-based, single concentration, human M5 (AID 743025)
Conditions: CHO-K1 hM5, ACh EC80 calcium flux, Fluo-4; at 10 µM; active compounds read low

Sequence of Muscarinic acetylcholine receptor M5 (Homo sapiens) (P08912 whole entry, looked up): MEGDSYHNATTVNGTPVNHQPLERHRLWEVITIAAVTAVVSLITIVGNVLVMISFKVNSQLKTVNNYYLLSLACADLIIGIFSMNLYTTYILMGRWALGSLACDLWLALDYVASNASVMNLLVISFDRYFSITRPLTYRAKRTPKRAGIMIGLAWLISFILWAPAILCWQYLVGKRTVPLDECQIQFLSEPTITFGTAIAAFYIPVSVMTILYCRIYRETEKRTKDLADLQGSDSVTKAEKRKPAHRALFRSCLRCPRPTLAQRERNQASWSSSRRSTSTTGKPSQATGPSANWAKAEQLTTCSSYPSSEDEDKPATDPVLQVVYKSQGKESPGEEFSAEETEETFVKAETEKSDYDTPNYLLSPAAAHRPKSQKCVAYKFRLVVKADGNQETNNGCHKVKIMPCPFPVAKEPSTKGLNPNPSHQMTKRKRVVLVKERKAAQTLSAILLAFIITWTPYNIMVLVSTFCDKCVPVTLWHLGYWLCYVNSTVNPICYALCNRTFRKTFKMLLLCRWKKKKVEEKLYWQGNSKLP

O=C(c1ccc(SC(F)(F)F)cc1)N1CCN2C(=O)c3ccccc3C12c1ccc(F)cc1 (stereo not given)
activity remaining: -0.72% (active)

O=C(c1ccc(OC(F)(F)F)cc1)N1CCN2C(=O)c3ccccc3C12c1ccccc1 (stereo not given)
activity remaining: 1.8% (active)

O=C(c1ccc(F)cc1)N1CCCC1c1ccccc1 (stereo not given)
activity remaining: 87%

CSc1ccc(C(=O)N2CCN3C(=O)c4ccccc4C23c2ccccc2)cc1 (stereo not given)
activity remaining: 58%

O=C(c1cc(F)cc(F)c1)N1CCN2C(=O)c3ccccc3C12c1ccc(F)cc1 (stereo not given)
activity remaining: 69.3%

COc1ccc(C(=O)N2CCN3C(=O)c4ccccc4C23c2ccccc2)cc1 (stereo not given)
activity remaining: 77.7%

Cc1cccc(C(=O)N2CCCN3C(=O)c4ccccc4C23c2ccc(Cl)cc2)c1 (stereo not given)
activity remaining: 72.9%

O=C(c1cc(F)cc(F)c1)N1CCCN2C(=O)c3ccccc3C12c1ccc(Cl)cc1 (stereo not given)
activity remaining: 76.8%

CCCCCC(=O)N1CCN2C(=O)c3ccccc3C12c1ccccc1 (stereo not given)
activity remaining: 75.3%

O=C(c1ccccc1C(F)(F)F)N1CCN2C(=O)c3ccccc3C12c1ccccc1 (stereo not given)
activity remaining: 82.4%

COc1ccc(C23c4ccccc4C(=O)N2CCN3C(=O)c2ccccn2)cc1 (stereo not given)
activity remaining: 66.1%

O=C(c1ccc(F)c(F)c1)N1CCCN2C(=O)c3ccccc3C12c1ccc(Cl)cc1 (stereo not given)
activity remaining: 80.4%

COc1ccc(C23NCCN2C(=O)c2ccccc23)cc1 (stereo not given)
activity remaining: 72.7%

O=C(c1cccc(C(F)(F)F)c1)N1CCN2C(=O)c3ccccc3C12c1ccccc1 (stereo not given)
activity remaining: 6.77% (active)

O=C(c1ccncc1)N1CCN2C(=O)c3ccccc3C12c1ccc(Cl)cc1 (stereo not given)
activity remaining: 72.4%
